Activity calls are given as the source filed them. How the source made its calls: active means hit-call score of the fitted dose curve at least 0.9, where 1 is the maximum; inactive means score below 0.9.

Read-out in the assay: Apolipoprotein A-V (APOA5) gene, APOA5 (gene 116519)
Put plainly: LTEA_HepaRG_APOA5: Life Technologies and Expression Analysis (LTEA) Assay for Apolipoprotein A-V (APOA5) gene using HepaRG (AID 2283474). To be noted: mRNA level, 48 h; actives raise or lower the signal. As to the method: LTEA_HepaRG is a cell based, multiplexed-readout assay that uses HepaRG, a human liver cell line, with measurements taken at 48 hours after chemical dosing on a 96-well plate.LTEA_HepaRG_APOA5 is one of 102 assay component(s) measured in the LTEA HepaRG cell culture assay. It is a marker of Steatosis.Data from the assay component LTEA_HepaRG_APOA5 was analyzed into 1 endpoint. This assay endpoint, LTEA_HepaRG_APOA5, was analyzed with bidirectional fitting relative to DMSO as the negative control and baseline of activity. Using a type of inducible reporter, measures of mRNA induction for gain or loss-of-signal activity can be used to understand regulation of transcription factor activity. To generalize the intended target to other relatable targets, this assay endpoint is annotated to the apolipoprotein intended target family, where the subfamily is Steatosis.
A total of 1060 chemcials from the ToxCast library were tested in eight-point concentration-response experiments. Cell culture and cytotoxicity assays were conducted at Thermo Fisher Scientific's Custom Services facility (Madison, WI). A single lot of human HepaRG cells (Thermo Fisher Scientific, Frederick, MD) was used for the cell culture experiments. 96-well format collagen type I coated plates of human HepaRG cells were prepared using established methods. Briefly, cryopreserved HepaRG cells were thawed, plated at a density of approximately 100,000 cells/well in HepaRG Thaw, Plate, and General Purpose media (HPRG770, Thermo Fisher Scientific), and incubated for 48 hours. 0.5% DMSO was selected as vehicle control to balance the requisite need of DMSO in HepaRG cultures to maintain differentiation (for example, baseline metabolism, proportions of hepatocytes vs. cholangiocytes), while enabling further hepatic receptor pathway activation (for example, PXR and CAR) in response to chemical exposure. 48 hours after plating, the culture medium was replaced with HepaRG Serum-Free Incudtion Media. Cells were exposed to each test chemical in duplicate and maintained in CO2 incubators for another 48 hours. Chemical plates were thawed to room temperature and 200x concentrations of treatment groups were prepared. 8-point conentration-reponse curves were made with the highest exposure at 100 uM, followed by half-log dilutions, all in 0.5% DMSO. Each test plate contained variouse controls, induction positive controls (1mM phenobarbital), cytotoxicity positive controls ([…] aflatoxin B1), vehicle controls (0.5% DMSO), and total lysis controls (0.5% DMSO). Cell morphology images were taken using an Essen IncuCyte FLR automated microscope, with six 96-well plates imaged in about 24 minutes. Images were captured and exported and JPEG files. Spent culture media was transfered to black-well plates for the LDH assay, and remaining media was sorted at -80 C for later use. Cells were treated with RLT buffer and frozen until shipped for gene expression analysis. Total RNA was isolated from the cell suspension in 75 uL of Buffer RLT (Qiagen, Germantown, MD 20874) by Quintiles/Expression Analysis (Durham, NC) using a custom isolation procedure. Total RNA from each plate well was transferred to a preamplification plate. Fluidigm's 96.96 Dynamic ArrayTM (Fluidigm, Amsterdam, the Netherlands) technology was used for gene expression analyses by quantitative reverse transcription polymerase chain reaction (qRT-PCR, performed by Quintiles/Expression Analysis, Durham, NC)89. Standard TaqManTM Assays (Applied Biosystems/ThermoFisher Scientific, Foster City, CA) were used to assess the expression of 93 genes selected based on their selectivity and sensitivity to important hepatic receptors known to be modulated by environmental chemicals; importance in human hepatocyte functionality; and hepatotoxicity. […]
With `O=C(N[C@H]1CN2CCC1CC2)c1ccc2c(c1)OCCO2`, the outcome was inactive. Regarding `CN(C)C(=S)S`, the call was inactive. The entry for `Oc1cc(Cl)c(Cl)cc1Cl` is “inactive”. As for `Clc1cccc(Cl)c1`, the molecule was called inactive. For the molecule `O=C(O)C1(c2ccc3c(c2)OC[C@H](Cc2ccc(-c4ccccc4)cc2)[C@H]3O)CCCC1`, the result was inactive. With `OCCN(CCO)CCO`, the molecule was called inactive.

For `Cc1cc(C)cc(C)c1`, the call was inactive. To `Clc1cccc(Cl)c1Cl` belongs “inactive”. The entry for `COc1ccccc1N` is “inactive”; for `Oc1c(Cl)cc(Cl)cc1Cl` it is “inactive”; for `CC(C)(C)c1ccccc1O` it is “inactive”.

Regarding `N#Cc1cccnc1`, the outcome was inactive.

In the case of `CC(C)O.CC(C)O.OCCN(CCO)CCO.OCCN(CCO)CCO.[Ti]`, the outcome was inactive. `CCCCCCCCCCCCc1cccc(S(=O)(=O)O)c1`: the molecule was called inactive.

The values above are taken from PubChem BioAssay (EPA / NIEHS).
